Screens deposited in PubChem BioAssay by National Center for Advancing Translational Sciences (NCATS).
Shown is part of a subset that was picked to be rich in hits.
KDM5B inhibitor: blocks human KDM5B histone demethylase activity | Q9UGL1 | KDM5B demethylase, FDH-coupled NADH fluorescence (FDH is formaldehyde dehydrogenase) | Potency, µM (series often up to 57.7 µM), hits mostly inhibitors | 220,000 tested, 2.6% active | AID 1347165; active = well fitted inhibition curve with a large enough effect; also: 0% is about no effect; nearly all actives have a fitted effect of over 70% in size
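Here, H3K4me3 peptide (12.5 µM in substrate mix) is demethylated by KDM5BΔAP, 200 nM final, after 10 min compound exposure. Formaldehyde product is coupled through FDH (0.25 U/mL in mix) to NADH fluorescence; 30-min ΔRFU feeds dose-response curves.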
Active calls of the source: *; i = inactive. Potency is read from the fitted curve at half-maximal effect.

SMILES | KDM5B inhibitor
Cc1nn2c(c1-c1ccccc1-c1ccccc1)N(C(=O)c1ccnn1C)CCC2 | i
O=C(c1nc(-c2cccc(C(F)(F)F)c2)c2cnccn12)N1CCN(c2ncccn2)CC1 | 28µM*
Cc1cn2nc(C(=O)NC3CCC(C)CC3)cc2c(N2CCCC2)n1 (stereo not drawn) | 28µM*
O=C(c1ccsc1)N1CCCn2cc(-c3ccccc3F)nc21 | i
CN1Cc2ccc(Nc3ccccc3)nc2C(C)(C(=O)NCc2cccs2)C1 (stereo not drawn) | 32µM*
O=C(NCc1nnc2n1C(C(=O)NCc1ccncc1)CC2)c1ccccc1 (stereo not drawn) | i
CSc1ccc(C2c3[nH]c4ccccc4c3CCN2C(=O)CCc2ccccc2)cc1 (stereo not drawn) | i
CCN(C(=O)C(=O)c1c[nH]c2ccccc12)c1ccc(C)c(C)c1 | i
COc1cc(F)ccc1-c1cc2c(nc1-c1ccccc1)nc(C(=O)NCCN(C)C)n2C | 32µM*
Cc1cc2c(cc1C(=O)N[C@H](c1ccccn1)C1CC(O)C1)OCCO2 (stereo partly drawn) | i
Cn1ccc2cc(S(=O)(=O)N3CCC(C(=O)N4CCOCC4)CC3)ccc21 | i
COc1cccc(C(=O)Nc2c(N3CCCC3)c3ccccc3oc2=O)c1 | i
CCc1nc(CN(C)C(C(=O)O)c2ccc(C(C)(C)C#N)cc2)no1 (stereo not drawn) | i
Cc1ccc(C(=O)N(C)Cc2ccsc2)s1 | i
COc1cccc(CN2CCCC(O)(CNC3CCCCCCC3)C2=O)c1 (stereo not drawn) | i
COc1ccc(C(=O)N2CC[C@@H](CC(=O)O)[C@@H](CCN3CCCCC3)C2)cc1 | i
c1ccc(CN2CCNc3cnc(-c4ccc(N5CCOCC5)cc4)cc3C2)cc1 | 35µM*
CC(C)Oc1cccc2c1c(NC(=O)c1ccn(C)n1)nn2Cc1ccccc1 | 25µM*
COc1ccc(OC)c(NC(=O)COc2cc(C)cc(C)c2C)c1 | i
CC(C)c1nc(CNC(=O)c2ccc(NC3CCCCC3)nc2)no1 | 22µM*
O=C1CC(c2ccccc2O)Cc2c1cnn2-c1nc2ccccc2[nH]1 (stereo not drawn) | i
CSCCC(=O)NCCc1ccsc1 | i
O=C(OCc1ccccc1)N1CCC2(C1)C(=NC1CCCC1)NC(=O)N2c1cccnc1 (stereo not drawn) | i
COc1ccccc1-c1cnc(NC(=O)c2cnccn2)c2c1CCO2 | 35µM*
O=S(=O)(c1ccc(SCc2cc(Cl)c3c(c2)OCCO3)nc1)N1CCOCC1 | i
SMILES | KDM5B inhibitor
Cc1ccc(S(=O)(=O)NC2CC2)cc1C(=O)Nc1cccc2c1CCCC2 | i
C=CCN(C)C(=O)[C@@H](C)C1CC[C@@]2(C)Cc3sc(CSc4ccccc4)nc3[C@@H](C)[C@@H]2[C@H]1O (stereo partly drawn) | i
CNc1ccc(-c2noc([C@@H]3CCCN3Cc3cccnc3)n2)cn1 | i
COc1ccccc1-c1cc2c(ccn2C)c(C(=O)NCCc2ccccn2)n1 | 35µM*
CCOc1cc(C#N)ccc1OCc1ccc(OC)c(F)c1 | i
CC(C)c1ccc(/C=N/NC(=O)C2CC2c2ccccc2)cc1 (stereo not drawn) | i
COCCNC(=O)[C@@H](C)C1CC[C@@]2(C)Cc3sc(NC(=O)CN(C)C)nc3[C@@H](C)[C@@H]2[C@H]1O (stereo partly drawn) | i
c1n[nH]cc1C12CC3CC(CC(C3)C1)C2 | i
CCC(C)NC(=O)C1CCN(C(=O)C(C)(C)C)CC1 (stereo not drawn) | i
O=C(NC1CCCCCC1)C1CC(=O)N(c2n[nH]c3cccc(F)c23)C1 (stereo not drawn) | 32µM*
O=C1NCCCCCCN(C(=O)NC2CCCCC2)[C@H]2C[C@H](C(=O)N3CCc4ccccc4C3)C[C@@H]12 | i
CC(C)(C)OC(=O)N1Cc2ccccc2C[C@H]1C(=O)Nc1ccc2c(c1)OCO2 | i
CN(CCCC(=O)N1CCc2ccccc2C1)S(=O)(=O)c1ccc(F)cc1 | i
CC1(C)CC(NC(=S)NC2CC3CCC2C3)CC(C)(C)N1 (stereo not drawn) | i
CCN(CC)c1cc(CCC(=O)NCCN2CCCCCC2)ccn1 | 28µM*
CC(C)C(=O)N1CCC(C(=O)Nc2cccc(OCC3CCCO3)c2)CC1 (stereo not drawn) | i
CCc1ccc(NC(=O)C2=CC(c3ccc4c(c3)OCO4)=NS(=O)(=O)N2C)cc1 | i
COc1ccccc1CN1Cc2cc(NC(=O)Cc3ccc(F)cc3)ccc2OC(C)C1=O (stereo not drawn) | i
CC(C)(Oc1nn(Cc2cccc(Cl)c2)c2ccccc12)C(=O)NCC[S+](C)(=O)[O-] | i
COc1ccccc1-c1nc(-c2c(C)noc2C)cc2[nH]c(C)cc12 | i
O=C(Nc1ccc(F)c(F)c1)c1ccc(S(=O)(=O)C2CCS(=O)(=O)C2)cc1 (stereo not drawn) | i
COCCOC1CN(C2CCN(C(=O)c3ccc(OC)cc3)CC2)C12CCCCC2 (stereo not drawn) | i
Fc1ccc(N2CCN(c3nc(-c4ccccc4F)no3)CC2)cc1 | i
N#Cc1ccc(Sc2ccc(Oc3cccc(Sc4ccc(C#N)c(C#N)c4)c3)cc2)cc1C#N | i
O=C1CC2CCN(C(=O)c3ccccc3)CC2CCN1 (stereo not drawn) | 28µM*
CC(C)Cn1nc(C(=O)N2CCCC2c2ccc3c(c2)OCCCO3)c2ccccc2c1=O (stereo not drawn) | i
CCNC(=O)[C@@H]1C[C@H](N)CN1C(=O)c1ccc(NC(C)=O)cc1C | i
COc1ccccc1[C@@H]1CN(C(=O)CN2CCOCC2)C[C@H]1C(=O)O | i
CCCc1ccc(C(Nc2ccc3nnnn3n2)c2cccs2)cc1 (stereo not drawn) | i
